From PubChem BioAssay (Tox21)
Several values for one entry are separate records, joined by “and”; a condition that tells them apart may be missing. Equal values may be shown once. Inconclusive results are not listed. Where a structure was tested more than once in an assay, its records may differ in their call. Activity calls are given as the source filed them. Unless noted, the call rests on the fitted dose curve; in most records, active means well fitted curve in the direction sought with a large enough effect in the repeat runs; inconclusive means weak or mixed curves; inactive means no such curve, though single readings can be large; an effect the other way counts as inactive or inconclusive.

What was measured:
[1] = target: Progesterone receptor (Homo sapiens) (UniProt P06401); assay: qHTS assay to identify small molecule agonists of the progesterone receptor (PR) signaling pathway (AID 1346784; calls by dose curve; further: nearly all actives have a fitted effect of over 30% in size)
Progesterone receptor (Homo sapiens), sequence (P06401 whole entry, looked up): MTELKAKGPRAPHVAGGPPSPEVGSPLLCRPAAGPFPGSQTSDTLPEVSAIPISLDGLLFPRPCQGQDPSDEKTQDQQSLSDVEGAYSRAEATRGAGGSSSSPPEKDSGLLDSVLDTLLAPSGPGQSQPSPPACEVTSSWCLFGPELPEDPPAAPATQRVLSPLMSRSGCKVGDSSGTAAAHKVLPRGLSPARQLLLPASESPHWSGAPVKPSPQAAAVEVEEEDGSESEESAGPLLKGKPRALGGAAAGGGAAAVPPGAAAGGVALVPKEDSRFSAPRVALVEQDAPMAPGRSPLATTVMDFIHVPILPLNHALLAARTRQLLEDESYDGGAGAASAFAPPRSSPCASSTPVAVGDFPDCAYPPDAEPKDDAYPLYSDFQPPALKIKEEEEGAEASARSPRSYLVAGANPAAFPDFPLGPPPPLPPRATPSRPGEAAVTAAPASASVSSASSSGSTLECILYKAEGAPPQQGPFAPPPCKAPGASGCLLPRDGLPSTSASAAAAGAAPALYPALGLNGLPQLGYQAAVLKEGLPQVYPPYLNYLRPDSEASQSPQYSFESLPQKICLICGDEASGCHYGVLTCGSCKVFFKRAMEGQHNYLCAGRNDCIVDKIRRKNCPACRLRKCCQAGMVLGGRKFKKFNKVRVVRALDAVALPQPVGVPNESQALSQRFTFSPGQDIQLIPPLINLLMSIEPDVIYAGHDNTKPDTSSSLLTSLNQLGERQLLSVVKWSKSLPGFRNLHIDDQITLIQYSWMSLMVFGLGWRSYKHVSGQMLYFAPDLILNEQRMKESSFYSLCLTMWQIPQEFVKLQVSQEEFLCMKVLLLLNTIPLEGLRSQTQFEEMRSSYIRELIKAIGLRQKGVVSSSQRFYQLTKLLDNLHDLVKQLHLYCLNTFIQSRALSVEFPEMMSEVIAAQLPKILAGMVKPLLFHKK
Outline: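 Cells (PR-UAS-bla HEK 293T, GripTite) were plated in assay medium containing 2% charcoal-stripped FBS and incubated 6 hr. Test compounds in DMSO were added for 16 hr at 37C. FRET substrate was then loaded for 2 hr at room temperature before fluorescence reading.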

[2] = target: Progesterone receptor (Homo sapiens) (UniProt P06401); assay: qHTS assay to identify small molecule antagonists of the progesterone receptor (PR) signaling pathway (AID 1346795; active means well fitted inhibition curve with a large enough effect in the signal ratio in the repeat runs, not every such curve was filed as active; the % refers to the signal ratio)
Outline: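 Antagonist mode: compounds tested against 1 nM (final) promegestone stimulation in HEK293T cells expressing PR-UAS-bla reporter, 16 hr at 37C, 5% CO2; beta-lactamase activity detected via B/G FRET substrate after 2 hr at room temperature.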

[3] = qHTS assay to identify small molecule antagonists of the progesterone receptor (PR) signaling pathway - cell viability counter screen (AID 1346798); further: series mostly up to about 92 µM; nearly all actives have a fitted effect of over 50% in size
Outline: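 Counter screen for cytotoxicity: viability of PR-UAS-bla HEK293T cells was measured with CellTiter-Glo luminescence following 16 hr compound exposure in the presence of R5020.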

[4] = qHTS assay to identify small molecule agonists of the progesterone receptor (PR) signaling pathway - cell viability counter screen (AID 1346799; calls by dose curve; further: nearly all actives have a fitted effect of over 45% in size)
Outline: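 Cells (PR-UAS-bla HEK293T) are plated at 3,000/well in 2% charcoal-stripped FBS medium, rested 6 hr, dosed and incubated 16 hr at 37C. CellTiter-Glo is then added and luminescence measured after 30 min at room temperature.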

[5] = qHTS assay to identify small molecule antagonists of the TGF-beta/Smad signaling pathway - cell viability counter screen (AID 1346824); further: nearly all actives have a fitted effect of over 50% in size
Outline: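 Cytotoxicity counter-screen run in the same wells as the beta-lactamase Smad reporter read: CellTiter-Glo luminescence after 30 min at room temperature. HEK 293T SBE-bla cells had 5 hr compound exposure at 37 C with TGF-beta1 (0.25 ng/mL stock).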

[6] = qHTS assay to identify small molecule agonists of the TGF-beta/Smad signaling pathway - cell viability counter screen (AID 1346829); further: top concentration of the series differs between compounds; nearly all actives have a fitted effect of over 45% in size
Outline: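 Same-well cytotoxicity: CellTiter-Glo added after the 2 hr room-temperature beta-lactamase substrate step, luminescence measured 30 min later; cells had 5 hr of compound at 37 C.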

[7] = qHTS assay to identify small molecule agonists of the TGF-beta/Smad signaling pathway (AID 1346859; active means well fitted activation curve with a large enough effect in the signal ratio in the repeat runs, not every such curve was filed as active; the % refers to the signal ratio; further: series mostly up to about 77 µM)
Outline: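 Reporter line: HEK 293T with stably integrated SBE-controlled beta-lactamase. Compound exposure lasts 5 hr at 37 C and 5% CO2; substrate loading follows for 2 hr at room temperature, with emission read at 460 and 530 nm.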

[8] = target: Thyrotropin-releasing hormone receptor (Homo sapiens) (UniProt P34981); assay: qHTS assay to identify small molecule antagonists of the thyrotropin-releasing hormone receptor (TRHR) signaling pathway (AID 1346877; active means well fitted inhibition curve with a large enough effect in the repeat runs, not every such curve was filed as active; further: series mostly up to about 51 µM)
Thyrotropin-releasing hormone receptor (Homo sapiens), sequence (P34981 whole entry, looked up): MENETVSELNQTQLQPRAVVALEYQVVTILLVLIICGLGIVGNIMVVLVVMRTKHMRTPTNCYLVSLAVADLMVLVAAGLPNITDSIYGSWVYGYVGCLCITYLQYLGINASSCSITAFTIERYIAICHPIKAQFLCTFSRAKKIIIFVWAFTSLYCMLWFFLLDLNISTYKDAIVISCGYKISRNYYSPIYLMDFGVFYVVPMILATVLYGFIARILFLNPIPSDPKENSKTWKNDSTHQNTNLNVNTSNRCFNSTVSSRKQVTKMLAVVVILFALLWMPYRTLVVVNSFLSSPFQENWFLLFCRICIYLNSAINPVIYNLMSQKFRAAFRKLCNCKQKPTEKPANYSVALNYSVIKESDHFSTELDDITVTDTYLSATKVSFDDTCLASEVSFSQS
Outline: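 Cells (TRHR-HEK293) are plated and kept 18 h at 37 °C/5% CO2. A calcium-sensitive dye is added for 2 h, compound follows for 5 min at room temperature, and TRH is then given at 1 nM final.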

[9] = target: Thyrotropin-releasing hormone receptor (Homo sapiens) (UniProt P34981); assay: qHTS assay to identify small molecule agonists of the thyrotropin-releasing hormone receptor (TRHR) signaling pathway (AID 1346891; calls by dose curve;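 further: HEK293 cells expressing TRHR with calcium dye readout; series mostly up to about 58 µM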)
Outline: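 Cells: TRHR-Hek293, seeded and incubated 18 h. Dye loading: 2 h at 37 °C. Compound added from DMSO stock by pin tool. Read-out: kinetic calcium fluorescence over 3 min.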

[10] = Human pregnane X receptor (PXR) small molecule agonists, qHTS cell viability counter screen (AID 1346977); further: nearly all actives have a fitted effect of over 50% in size
Outline: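 Cytotoxicity counter screen run in the same wells as the PXR luciferase assay, using PXR-Luc HepG2 cells in charcoal-stripped serum medium. Viability: CellTiter-Fluor fluorescence after 24hr compound treatment.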

[11] = Caspase-3/7 induction in HepG2 cells by small molecules, qHTS assay (AID 1346978); further: nearly all actives have a fitted effect of over 15% in size
Outline: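 Caspase-3/7 induction was measured by Caspase-Glo 3/7 luminescence (30 min, room temperature) after a 17 hr compound exposure of wild-type HepG2 cells seeded at 2,000 per well and pre-incubated 5 hr.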

[12] = Caspase-3/7 induction in CHO-K1 cells by small molecules, qHTS cell viability counter screen (AID 1346979); further: nearly all actives have a fitted effect of over 35% in size
Outline: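 Cytotoxicity counter screen run in parallel with the caspase-3/7 assay: CHO-K1 cells, 16hr compound treatment at 37C, then CellTiter-Fluor for 1hr before fluorescence reading.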

[13] = Caspase-3/7 induction in CHO-K1 cells by small molecules, qHTS assay (AID 1346980); further: nearly all actives have a fitted effect of over 15% in size
Outline: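 Luminescent Caspase-Glo 3/7 read (30min, room temperature) quantified apoptosis induction. Cells were wild-type CHO-K1, treated with compound for 17hr at 37 C and 5% CO2.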

[14] = Caspase-3/7 induction in HepG2 cells by small molecules, qHTS cell viability counter screen (AID 1346981); further: series mostly up to about 92 µM; nearly all actives have a fitted effect of over 30% in size
Outline: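 Steps: seed 2,000 HepG2 cells per well; incubate 5 hr at 37 C; pin-add compounds in DMSO; incubate 16 hr; add CellTiter-Fluor; after 1 hr at 37 C and 5% CO2, read fluorescence.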

[15] = target: Nuclear receptor subfamily 1 group I member 2 (Homo sapiens) (UniProt O75469); assay: Human pregnane X receptor (PXR) small molecule agonists, qHTS assay (AID 1346982); further: nearly all actives have a fitted effect of over 35% in size; further: potency means the concentration at half of the fitted maximal effect
Nuclear receptor subfamily 1 group I member 2 (Homo sapiens), sequence (O75469 whole entry, looked up): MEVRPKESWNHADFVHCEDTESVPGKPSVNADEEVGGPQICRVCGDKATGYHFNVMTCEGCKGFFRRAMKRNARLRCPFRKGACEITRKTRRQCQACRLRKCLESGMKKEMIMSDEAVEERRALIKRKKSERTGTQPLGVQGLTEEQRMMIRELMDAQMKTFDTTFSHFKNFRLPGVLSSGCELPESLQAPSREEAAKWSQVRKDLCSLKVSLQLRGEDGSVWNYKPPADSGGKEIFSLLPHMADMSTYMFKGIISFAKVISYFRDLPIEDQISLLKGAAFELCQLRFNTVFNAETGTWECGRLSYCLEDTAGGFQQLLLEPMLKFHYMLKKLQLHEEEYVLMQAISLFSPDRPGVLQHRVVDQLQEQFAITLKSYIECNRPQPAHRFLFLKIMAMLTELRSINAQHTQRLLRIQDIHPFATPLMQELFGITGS
Outline: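 Agonist mode qHTS: PXR-Luc HepG2 cells plated 5 hr before DMSO-dissolved compounds were pinned in, cultured 24 hr at 37 C, 5% CO2; ONE-Glo luminescence readout.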

[16] = target: Nuclear receptor subfamily 1 group I member 2 (Rattus norvegicus) (UniProt Q9R1A7); assay: Rat pregnane X receptor (rPXR) activation by small molecules, qHTS assay (AID 1346983); conditions: rPXR luciferase reporter cells, One-Glo luminescence, 24 h; stronger effect = higher value; further: nearly all actives have a fitted effect of over 20% in size
Nuclear receptor subfamily 1 group I member 2 (Rattus norvegicus), sequence (Q9R1A7 whole entry, looked up): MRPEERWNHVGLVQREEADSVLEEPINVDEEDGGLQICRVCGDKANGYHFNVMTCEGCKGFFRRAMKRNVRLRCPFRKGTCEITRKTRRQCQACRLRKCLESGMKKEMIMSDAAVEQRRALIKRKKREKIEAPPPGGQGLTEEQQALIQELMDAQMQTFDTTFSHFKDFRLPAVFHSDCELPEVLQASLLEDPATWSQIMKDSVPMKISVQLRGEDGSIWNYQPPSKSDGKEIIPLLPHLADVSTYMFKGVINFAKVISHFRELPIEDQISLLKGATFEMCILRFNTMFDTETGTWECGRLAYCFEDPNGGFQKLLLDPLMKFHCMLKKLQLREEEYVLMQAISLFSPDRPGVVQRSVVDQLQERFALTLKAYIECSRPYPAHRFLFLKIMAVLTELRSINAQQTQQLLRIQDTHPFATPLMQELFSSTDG
Outline: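 Luminescent readout (One-Glo luciferase, 30 min room temperature) followed 24 hr compound treatment at 37 C of rPXR cells plated 2,000 per well and preincubated 5hr; qHTS format with compounds delivered in DMSO.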

[17] = target: Nuclear receptor subfamily 1 group I member 2 (Homo sapiens) (UniProt O75469); assay: CYP3A4 induction through human pregnane X receptor (PXR) by small molecules, qHTS assay (AID 1346984); further: nearly all actives have a fitted effect of over 40% in size
Outline: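 Steps: seed DPX-2 cells, 5 hr at 37C; pin-transfer compounds; 24 hr at 37C; add Luciferin-IPA (3uM final), 3 hr at 37C; add One-Glo, 30 min RT; read luminescence.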

[18] = target: Nuclear receptor subfamily 1 group I member 2 (Homo sapiens) (UniProt O75469); assay: Human pregnane X receptor (PXR) activation by small molecules, qHTS assay (AID 1346985); further: nearly all actives have a fitted effect of over 40% in size
Outline: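 DPX-2 cells (HepG2 co-transfected with a PXR response element and a CYP3A4-promoter luciferase construct) were seeded at 2,000 per well, rested 5 hr at 37C, then exposed to DMSO-dissolved compounds for 24 hr. Activation was read as luciferase luminescence.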

[19] = target: Cytochrome P450 2D6 (Homo sapiens) (UniProt P10635); assay: Cytochrome P450 Family 2 Subfamily D Member 6 (CYP2D6) small molecule antagonists: luciferase reporter qHTS assay (AID 1671196); further: nearly all actives have a fitted effect of over 50% in size; further: potency means the concentration at half of the fitted maximal effect
Cytochrome P450 2D6 (Homo sapiens), sequence (P10635 whole entry, looked up): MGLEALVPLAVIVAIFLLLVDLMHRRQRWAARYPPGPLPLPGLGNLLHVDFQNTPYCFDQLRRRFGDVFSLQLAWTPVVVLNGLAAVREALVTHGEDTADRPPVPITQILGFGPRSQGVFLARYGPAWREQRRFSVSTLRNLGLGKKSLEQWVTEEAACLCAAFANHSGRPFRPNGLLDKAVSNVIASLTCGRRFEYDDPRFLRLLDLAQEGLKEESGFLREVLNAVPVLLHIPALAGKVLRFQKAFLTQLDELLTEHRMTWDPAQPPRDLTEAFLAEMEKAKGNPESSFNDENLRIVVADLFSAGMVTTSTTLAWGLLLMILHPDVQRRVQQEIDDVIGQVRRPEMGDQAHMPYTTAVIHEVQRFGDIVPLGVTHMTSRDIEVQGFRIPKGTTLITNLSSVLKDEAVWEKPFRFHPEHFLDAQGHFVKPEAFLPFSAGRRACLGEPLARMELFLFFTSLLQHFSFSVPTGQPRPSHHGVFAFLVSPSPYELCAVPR
Outline: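 P450-Glo format: CYP2D6 converts a proluciferin substrate to luciferin in an NADPH-driven reaction lasting 1 h at room temperature. Light output, proportional to CYP2D6 activity, reflects interference by test chemicals.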

[20] = target: Cytochrome P450 2C19 (Homo sapiens) (UniProt P33261); assay: Cytochrome P450 Family 2 Subfamily C Member 19 (CYP2C19) small molecule antagonists: luciferase reporter qHTS assay (AID 1671197); further: nearly all actives have a fitted effect of over 65% in size; further: potency means the concentration at half of the fitted maximal effect
Cytochrome P450 2C19 (Homo sapiens), sequence (P33261 whole entry, looked up): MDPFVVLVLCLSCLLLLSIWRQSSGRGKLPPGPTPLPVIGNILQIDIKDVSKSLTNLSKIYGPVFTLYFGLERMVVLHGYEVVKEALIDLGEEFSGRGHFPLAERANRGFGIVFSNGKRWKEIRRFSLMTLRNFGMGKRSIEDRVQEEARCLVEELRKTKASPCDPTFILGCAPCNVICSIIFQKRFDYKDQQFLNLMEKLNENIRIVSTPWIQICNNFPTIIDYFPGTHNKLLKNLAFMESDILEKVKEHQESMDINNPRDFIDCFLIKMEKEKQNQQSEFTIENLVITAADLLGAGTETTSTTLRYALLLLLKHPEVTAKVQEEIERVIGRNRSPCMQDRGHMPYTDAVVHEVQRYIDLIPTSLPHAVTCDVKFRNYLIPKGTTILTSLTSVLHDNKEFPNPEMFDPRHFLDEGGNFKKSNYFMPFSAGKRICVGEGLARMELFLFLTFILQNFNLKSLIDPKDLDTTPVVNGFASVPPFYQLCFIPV
Outline: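 Quantitative high-throughput screen of the Tox21 library using CYP2C19 with proluciferin substrate. Reaction: NADPH regeneration, 37C, 1 h, after 10 min compound preincubation at room temperature. Readout: luminescence.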
On the % scale 0 is the no-effect control and ±100 the full control effect.

CCCC(CCC)C(=O)O
inactive: Potency [1] | outcome [2] | Potency [3] | Potency [4] | outcome [5] | Potency [6] | outcome [7] | outcome [8] | outcome [9] | Potency [10] | Potency [11] | Potency [12] | outcome [13] | Potency [14] | Potency [15] | max activation [16] 6.66% | outcome [17] | Potency [18] | Potency [19] | Potency [20]

CCOc1ccc(NC(=O)CC(C)O)cc1 (stereo not drawn)
32.1 µM (active) and inactive: Potency [19]
inactive: Potency [1] | outcome [2] | Potency [3] | Potency [4] | outcome [5] | Potency [6] | outcome [7] | outcome [8] | outcome [9] | Potency [10] | Potency [11] | Potency [12] | outcome [13] | Potency [14] | Potency [15] | max activation [16] 0.554% | outcome [17] | Potency [18] | Potency [20]

Cc1cc(=O)[nH]c(=S)[nH]1
inactive: Potency [1] | outcome [2] | Potency [3] | Potency [4] | outcome [5] | Potency [6] | outcome [7] | outcome [8] | outcome [9] | Potency [10] | Potency [11] | Potency [12] | outcome [13] | Potency [14] | Potency [15] | max activation [16] -8.17% | outcome [17] | Potency [18] | Potency [19] | Potency [20]

C1N2CN3CN1CN(C2)C3
inactive: Potency [1] | outcome [2] | Potency [3] | Potency [4] | outcome [5] | Potency [6] | outcome [7] | outcome [8] | outcome [9] | Potency [10] | Potency [11] | Potency [12] | outcome [13] | Potency [14] | Potency [15] | Potency [19] | Potency [20]

COc1ccc2[nH]cc(CCNC(C)=O)c2c1
active: Potency [15] 62.1 µM
inactive: Potency [1] | outcome [2] | Potency [3] | Potency [4] | outcome [5] | Potency [6] | outcome [7] | outcome [8] | outcome [9] | Potency [10] | Potency [11] | Potency [12] | outcome [13] | Potency [14]

O=C(c1ccccc1)C(O)c1ccccc1 (stereo not drawn)
inactive: Potency [1] | outcome [2] | Potency [3] | Potency [4] | outcome [5] | Potency [6] | outcome [7] | outcome [8] | outcome [9] | Potency [10] | Potency [11] | Potency [12] | outcome [13] | Potency [14] | Potency [15] | max activation [16] -4.09% | outcome [17] | Potency [18]
39.6 µM (active) and inactive: Potency [19]
active: Potency [20] 17.7 µM and 31.7 µM and 8.71 µM

CCCN(CCC)S(=O)(=O)c1ccc(C(=O)O)cc1
inactive: Potency [1] | outcome [2] | Potency [3] | Potency [4] | outcome [5] | Potency [6] | outcome [7] | outcome [8] | outcome [9] | Potency [10] | Potency [11] | Potency [12] | outcome [13] | Potency [14] | Potency [19] | Potency [20]
